# The full list was thinned out, with hits kept by preference.
# DT40 TDP1 CPT: DT40-hTDP1 cell growth loss with CPT; Potency, µM (top dose mostly 46.2 µM), for the others: at the highest dose activity change, negative = growth inhibition, usual class: inhibitors; actives 12% (n = 420,000); chicken DT40 Tdp1-/-;hTDP1 cells + 20 nM CPT, ATP luminescence, 48 h; also: potency is read from the fitted curve at half-maximal effect; nearly all actives have a fitted effect of over 55% in size
#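 Cell growth measured by CellTiter-Glo luminescence after a minimum 48 h, 37 C compound exposure with 20 nM CPT in Tdp1-knockout DT40 cells stably expressing hTDP1, seeded 400/well; qHTS titration format.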
# 12-LOX inh: blocks human arachidonate 12S-lipoxygenase; P18054; purified 12hLO, xylenol orange hydroperoxide absorbance; Potency, µM (top dose mostly 108 µM), inactives show at the top dose activity change, negative = inhibition, most hits filed as inhibitors; actives 1.1% (n = 580,000); AID 1671190; also: potency is read from the fitted curve at half-maximal effect
# Target sequence (P18054 whole entry, looked up): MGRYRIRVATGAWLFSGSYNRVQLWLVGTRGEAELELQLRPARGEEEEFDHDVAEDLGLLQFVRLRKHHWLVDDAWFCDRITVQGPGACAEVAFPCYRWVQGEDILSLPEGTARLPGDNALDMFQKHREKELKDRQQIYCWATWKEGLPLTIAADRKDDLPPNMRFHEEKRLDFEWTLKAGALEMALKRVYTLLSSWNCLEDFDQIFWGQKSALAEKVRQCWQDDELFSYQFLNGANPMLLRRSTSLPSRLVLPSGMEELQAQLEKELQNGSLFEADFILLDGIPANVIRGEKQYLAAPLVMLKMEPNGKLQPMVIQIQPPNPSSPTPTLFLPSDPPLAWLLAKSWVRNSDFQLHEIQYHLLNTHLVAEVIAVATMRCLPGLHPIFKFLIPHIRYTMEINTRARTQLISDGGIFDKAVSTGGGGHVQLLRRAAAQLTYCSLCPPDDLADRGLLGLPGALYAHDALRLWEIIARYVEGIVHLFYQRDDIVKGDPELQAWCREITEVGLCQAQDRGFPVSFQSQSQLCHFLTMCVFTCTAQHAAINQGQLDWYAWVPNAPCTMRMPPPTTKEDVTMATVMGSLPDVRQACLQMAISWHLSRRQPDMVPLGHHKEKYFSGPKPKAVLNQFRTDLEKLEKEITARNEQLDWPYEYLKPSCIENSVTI
#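 Purified human 12hLO at 150 nM in 25 mM Hepes, 0.01% Triton X-100, pH 7.0, preincubated 15 min at room temperature with compound. Reaction started with 40 uM arachidonic acid, 30 min at room temperature. Hydroperoxide measured by Fe-xylenol orange, 573/405 nm absorbance ratio.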
# HT1080 IDH1KD tx: HT-1080 IDH1 knockdown cell toxicity (counter line). HT-1080 IDH1 knockdown viability, ATP luminescence, 48 h. Potency, µM (titrated, usually from 46.1 µM), inactives show at the highest dose activity, negative = toxicity, usual class: cytotoxic. actives 2% (n = 360,000);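 also: potency is read from the fitted curve at half-maximal effect; 0% = DMSO wells and -100% = cell-free medium wells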
#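 IDH1KD HT-1080 cells, 750/well, RPMI + 5% FBS; compound pinned after 2 h settling; 48 h, 37 °C; CellTiter-Glo luminescence; % activity normalised to DMSO and no-cell wells; curves fitted, classed by r2 and efficacy.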
# HT1080-NT tox: kills 2HG-producing HT-1080-NT fibrosarcoma cells; HT-1080-NT fibrosarcoma viability, CellTiter-Glo ATP luminescence, 48 h; Potency, µM (top dose mostly 46.1 µM), for the others: top-dose activity, negative = less viability, most hits filed as cytotoxic; actives 1.6% (n = 360,000);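 also: NT is the 2HG producing partner of a matched IDH1 knockdown line; potency is read from the fitted curve at half-maximal effect; 0% = DMSO-treated cells and -100% = media-only wells without cells; nearly all actives have a fitted effect of over 55% in size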
#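 HT-1080-NT; 750 cells/well; 5% FBS RPMI; 48 h compound, 37 degrees C; CellTiter-Glo luminescence; curve fitting and curve-class assignment.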
# IL1B secr inh: inflammasome signaling inhibition, IL-1 beta readout; THP-1 LPS/ATP IL-1B secretion, AlphaLISA, 16 h; active compounds read low; activity change, % at 57.5 µM; actives 4.7% (n = 360,000); in the data active = activity change below about -50%; inconclusive = mostly about -30% to -49%
#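 THP-1 cells pretreated 1 hr with compounds (up to 57.5 uM final), then stimulated with LPS (250 ng/mL final) plus ATP (1.25 mM final); secreted IL-1B measured by AlphaLISA after 16 hr, decreased signal indicating inhibition.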
# TDP1 cell noCPT: qHTS for Inhibitors of human tyrosyl-DNA phosphodiesterase 1 (TDP1): qHTS in cells in absence of CPT; DT40 Tdp1-/- hTDP1 cells, no CPT, ATP luminescence, 48 h; Potency, µM (series often up to 46.2 µM), inactives show at the top dose activity change, negative = growth inhibition, actives largely listed as inhibitors; actives 15% (n = 420,000); also: potency is read from the fitted curve at half-maximal effect; nearly all actives have a fitted effect of over 55% in size
#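 Compound effects on proliferation are scored in DT40 Tdp1-/-;hTDP1 cells in the absence of CPT. ATP levels (CellTiter-Glo luminescence) are recorded after a ≥48 hr, 37 °C incubation.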
# * hit, by the source's call; u = inconclusive; x = no result shown; [ ] = another dose, or the depositor's remark. Unless noted, calls follow the shape of the dose curve; as a rule, active = well fitted curve in the direction sought with a large enough effect; inconclusive = small, poorly fitted or top-dose-only effect, or another doubt; inactive = no such curve, though single readings can be large; an effect the other way counts as inactive or inconclusive. Unless noted, % is scaled to controls: 0 for no effect and ±100 for the full control effect.
SMILES,DT40 TDP1 CPT,12-LOX inh,HT1080 IDH1KD tx,HT1080-NT tox,IL1B secr inh,TDP1 cell noCPT
COC[C@]1(O)CCN(C(=O)c2sc(OC)nc2C)CC1(C)C,x,11.8%,x,x,x,x
CC1(C(=O)NC2CCCC2)CCC(=O)N1CCOc1ccccc1 (stereo not drawn),1.4%,-3.0%,5.5%,22.1%,-10.4,5.0%
O=C(Nc1ccccc1N1CCCCC1)c1ccc(-c2ccc(Cl)cc2)o1,3.26µM*,1.9%,2.06µM*,2.06µM*,26.2,4.11µM*
CCOC(=O)c1sc(SC)c2c1CCC/C2=N/OC,3.6%,-1.3%,2.7%,-0.2%,12.4,-1.1%
CN(C)C[C@@H]1CN(c2ncccn2)C[C@H]1NC(=O)Cc1cccc(Cl)c1,x,39.1%,x,x,x,x
O=C(NCc1ccccc1)C(=O)NCC(c1ccco1)N1CCN(c2ccccc2F)CC1 (stereo not drawn),-2.3%,-0.9%,10.5%,13.5%,5.6,10.5%
CCCNC(=O)c1ccc(S(=O)(=O)c2ccc(OC)cc2)c([N+](=O)[O-])c1,5.17µM*,-22.4%,u,u,-92.4*,4.11µM*
CCCCN1CC(Oc2ccccc2C(=O)NC2CC2)C1,x,37.9%,x,x,x,x
O=C1CCCc2oc3ccc(NS(=O)(=O)c4cccc5cccnc45)cc3c21,u,2.3%,-11.8%,-16.8%,26.3,23.1µM*
O=C(COC(=O)c1cccc(S(=O)(=O)N2CCc3ccccc32)c1)Nc1ccc2c(c1)OCCO2,x,-28.8%,x,x,x,x
COc1ccc(NC(=O)c2cc(C3CCCCN3C(=O)c3cc(F)ccc3C)on2)c(C)c1 (stereo not drawn),11.6µM*,12.8%,-11.3%,-0.5%,26.7,8.2µM*
CCOC(=O)N1CCN(S(=O)(=O)c2ccc(C(=O)N(CCN(CC)CC)c3nc4c(C)cccc4s3)cc2)CC1,u,u,4.5%,-2.6%,4.1,-28.4%
CCO[C@@H]1OC(C(=O)NCc2nc3ccccc3[nH]2)=C[C@H](c2cn(C(C)=O)c3ccccc23)[C@H]1CCCO,u,23.6%,-9.2%,-10.2%,u,16.4µM*
CCOc1ccc2oc(=O)cc(CN3CCOCC3)c2c1,14.6%,0.0%,-6.9%,-0.8%,3.4,-2.5%
O=[N+]([O-])c1ccc2c(c1)/C(=N\O)c1ccccc1-2,u,218.4%,-8.6%,-8.8%,-8.4,u
COc1ccc(C(=O)NCCNc2ccccc2[N+](=O)[O-])cc1,u,-7.2%,-7.4%,2.8%,u,-22.3%
O=C(NCCO)c1ccc2nc(-c3ccco3)c(-c3ccco3)nc2c1,u,u,-16.2%,-18.5%,-6.3,20.6µM*
Cc1nc(-c2ccc(CNC(=O)c3nccnc3N)s2)cs1,x,15.8%,x,x,x,x
Cc1sc(NC(=O)c2ccco2)c(C(c2cccnc2)N2CCN(c3ccc(F)cc3)CC2)c1C (stereo not drawn),1.84µM*,u,u,u,u,5.8µM*
CCN(CC)CCCn1c2c(c(SCC(=O)Nc3cc(OC)cc(OC)c3)nc1=O)CCC2,u,-19.7%,-16.0%,-17.0%,u,18.4µM*
C[C@@H]1COC(=O)[C@H](NC(=O)OCC2c3ccccc3-c3ccccc32)C/C=C\C[C@@H](CC(=O)N[C@@H](CO)Cc2ccccc2)C(=O)N1,8.2µM*,u,0.5%,0.0%,20.1,8.2µM*
CCN(CC)C(=O)c1cccc(-c2csc(C(O)c3cccc(OC)c3)n2)c1 (stereo not drawn),23.1µM*,9.8%,u,u,-17.5,4.61µM*
CC(=O)c1c(C)[nH]c(C(=O)OCC(=O)NCCc2ccc(F)cc2)c1C,u,0.0%,-11.2%,-22.3%,48.3,23.1µM*
Cc1ccccc1C(=O)N1CCC(N2CCCNC2=O)CC1,x,45.6%[176 µM],x,x,x,x
S=c1[nH]nc(CCc2ccccc2)n1-c1ccc(Cl)cc1,u,31.6µM*,-17.6%,-9.9%,21.6,-20.0%
SMILES,DT40 TDP1 CPT,12-LOX inh,HT1080 IDH1KD tx,HT1080-NT tox,IL1B secr inh,TDP1 cell noCPT
CC1CCN(C(=O)c2ccccc2OCC2CCCN(C(C)C)C2)CC1 (stereo not drawn),x,5.2%,x,x,x,x
CC(=O)c1c(C)nn(CC(=O)N2CCOC(C(=O)O)C2)c1C (stereo not drawn),x,-14.6%,x,x,x,x
C[C@H](CO)N1C[C@H](C)[C@@H](CN(C)S(=O)(=O)c2ccc(-c3ccccc3)cc2)OCc2cn(nn2)CCCC1=O,-26.2%,u,9.3%,10.2%,16.4,u
Cc1cccnc1C(c1ccc(F)cc1)N(C)C(=O)C1CCN(CCCOc2ccc(F)cc2)CC1 (stereo not drawn),u,-40.0%,u,u,u,u
CN(CCO)c1cc(Sc2nc3ccccc3s2)c2nonc2c1[N+](=O)[O-],2.06µM*,u,5.01µM*,6.31µM*,-16.8,1.84µM*
COc1cc(SC)ccc1C(=O)N1CCCCCC1,u,0.0%,-2.1%,-6.1%,-2.3,-29.4%
CCOCCCNC(=O)c1cccc(OC2CCN(S(C)(=O)=O)CC2)c1,1.0%,0.0%,4.2%,-2.5%,9.6,5.5%
CCOc1ccc(CCNC(=O)COC(=O)c2ccccc2O)cc1OCC,-3.8%,-3.4%,-15.8%,4.2%,-11.7,-18.8%
O=S(=O)(Nc1ccc2c(c1)OCCO2)c1cccc2cccnc12,-20.0%,-11.0%,-3.1%,1.9%,19.2,u
COC(=O)CNC(=O)N1CCC(c2nc(CCOc3ccc(F)cc3)no2)C1 (stereo not drawn),x,7.8%,x,x,x,x
CCOc1ccccc1NC(=O)NC(c1ccccc1)c1nnc(-c2ccc(Cl)cc2)o1 (stereo not drawn),x,0.9%,x,x,x,x
C=CCC1(C#N)C(SC)=NC2=C(C(=O)CC(C)(C)C2)C1c1ccc(Br)cc1 (stereo not drawn),u,-20.1%,-12.4%,-0.6%,0.6,u
CCC(C(=O)Nc1c(C)cccc1C)n1c(-c2ccc(-c3ccccc3)cc2)nc2ccccc21 (stereo not drawn),14.6µM*,0.1%,-15.3%,-7.6%,-11.9,14.6µM*
O=C(NC(NC(=S)N1CCOCC1)C(Cl)(Cl)Cl)c1ccc(Cl)cc1 (stereo not drawn),3.66µM*,-24.1%,u,-28.4%,1.3,4.11µM*
COCCCN1C(=O)C(CC(=O)NC2CCCCC2)CC(C(=O)N(C)C)=C1C (stereo not drawn),-0.1%,11.0%,12.5%,1.5%,-0.3,-13.5%
CC1=C2C3OC(=O)C(C)C3CCC2(C)C=CC1=NO (stereo not drawn),-10.5%,-7.6%,0.2%,0.0%,1.9,-31.9%
Cc1ccc(C(=O)c2cn(Cc3ccccc3C)c3nc(C)ccc3c2=O)cc1,20.6µM*,-19.7%,x,x,x,20.6µM*
COc1ccc2c(c1)c(C(C)=O)c(C)n2C,6.7%,0.1%,8.8%,21.4%,-7.7,u
CCCCOc1ccccc1N1CCN(CCCN2C(=O)C3CCCN3C2=O)CC1 (stereo not drawn),-24.8%,u,8.7%,2.6%,0.0,7.5%
COc1ccc(-c2csc(C(O)c3cccc(OC)c3)n2)cc1 (stereo not drawn),11.6µM*,0.9%,u,-17.5%,10.5,u

# Source: PubChem
